Experimental data: paper PMC7862700, “An all-to-all approach to the identification of sequence-specific readers for epigenetic DNA modifications on cytosine”

What was measured:
Test in all cases: DAPPL (digital affinity profiling via proximity ligation, sequencing); 10 mM Tris-HCl pH 7.5, 50 mM NaCl, 1 mM DTT, 4% glycerol, room temperature, 30 min; GST-TFs on glutathione beads, 16-mer random dsDNA library, 0.1% formaldehyde crosslink after washing; high values mean tight binding
FLI1 = molecular target: T1, FLI1 (Homo sapiens, UniProt Q01543 1-452); conditions: protein: recombinant; tags: N-terminal GST; dsDNA, one strand shown
T1 sequence: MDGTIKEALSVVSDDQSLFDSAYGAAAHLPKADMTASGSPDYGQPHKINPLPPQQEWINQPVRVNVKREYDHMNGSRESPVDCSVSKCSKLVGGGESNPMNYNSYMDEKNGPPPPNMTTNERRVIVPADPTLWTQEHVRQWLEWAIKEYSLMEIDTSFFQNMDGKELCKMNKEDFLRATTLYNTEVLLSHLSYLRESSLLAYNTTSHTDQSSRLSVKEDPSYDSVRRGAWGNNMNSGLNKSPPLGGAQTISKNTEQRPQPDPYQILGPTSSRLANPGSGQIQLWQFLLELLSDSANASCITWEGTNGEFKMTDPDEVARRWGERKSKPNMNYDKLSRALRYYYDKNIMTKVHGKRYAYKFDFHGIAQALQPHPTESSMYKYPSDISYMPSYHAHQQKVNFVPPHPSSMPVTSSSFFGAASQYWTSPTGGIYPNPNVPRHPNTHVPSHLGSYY
Outline: (§1)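 After expression in yeast as GST fusions, human transcription factors were bound to glutathione beads, DNA-barcoded and mixed with a tag-only sample. The pools were incubated with 200 nmole of a 16-mer random double-stranded DNA library in Tris/NaCl/DTT/glycerol buffer (30 min, room temperature), washed and crosslinked with 0.1% formaldehyde. Proximity ligation with BsaI/T4 ligase ran for 1 h at 37 °C, before PCR amplification and sequencing on an Illumina NextSeq500. Binding signal is a hexamer's read frequency for a factor divided by its frequency for the tag-only sample.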

ELK1 = molecular target: T2, ELK1 (Homo sapiens, UniProt P19419 1-428); conditions: protein: recombinant; tags: N-terminal GST; dsDNA, one strand shown
T2 sequence: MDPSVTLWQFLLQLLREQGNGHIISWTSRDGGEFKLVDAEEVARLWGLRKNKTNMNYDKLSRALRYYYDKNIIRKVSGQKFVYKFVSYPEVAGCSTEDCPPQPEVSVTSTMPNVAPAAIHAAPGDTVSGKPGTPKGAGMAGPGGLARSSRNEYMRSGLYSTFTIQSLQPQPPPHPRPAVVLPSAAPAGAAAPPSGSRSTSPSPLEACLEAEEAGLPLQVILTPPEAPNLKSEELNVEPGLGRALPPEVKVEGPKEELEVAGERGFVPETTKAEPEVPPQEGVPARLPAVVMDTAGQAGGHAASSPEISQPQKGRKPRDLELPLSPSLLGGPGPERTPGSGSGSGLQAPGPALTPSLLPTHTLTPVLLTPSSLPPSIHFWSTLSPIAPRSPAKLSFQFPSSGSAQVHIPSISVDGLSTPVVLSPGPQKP
Outline: as §1

GABPA = molecular target: T3, GABPA (Homo sapiens, UniProt Q06546 1-454); conditions: protein: recombinant; tags: N-terminal GST; dsDNA, one strand shown
T3 sequence: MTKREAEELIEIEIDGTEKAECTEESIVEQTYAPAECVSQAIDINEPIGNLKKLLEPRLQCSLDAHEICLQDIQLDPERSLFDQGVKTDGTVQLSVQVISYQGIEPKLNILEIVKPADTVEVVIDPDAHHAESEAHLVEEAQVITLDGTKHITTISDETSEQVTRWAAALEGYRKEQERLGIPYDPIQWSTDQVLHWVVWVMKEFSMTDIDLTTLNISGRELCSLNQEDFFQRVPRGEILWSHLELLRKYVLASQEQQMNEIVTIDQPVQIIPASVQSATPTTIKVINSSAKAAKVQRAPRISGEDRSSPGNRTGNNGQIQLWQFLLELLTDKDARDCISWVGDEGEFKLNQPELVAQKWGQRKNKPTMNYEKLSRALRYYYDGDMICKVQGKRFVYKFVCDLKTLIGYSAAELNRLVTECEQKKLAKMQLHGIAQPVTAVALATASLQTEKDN
Outline: as §1

ERG = molecular target: T4, ERG (Homo sapiens, UniProt P11308 1-479); conditions: protein: recombinant; tags: N-terminal GST; dsDNA, one strand shown
T4 sequence: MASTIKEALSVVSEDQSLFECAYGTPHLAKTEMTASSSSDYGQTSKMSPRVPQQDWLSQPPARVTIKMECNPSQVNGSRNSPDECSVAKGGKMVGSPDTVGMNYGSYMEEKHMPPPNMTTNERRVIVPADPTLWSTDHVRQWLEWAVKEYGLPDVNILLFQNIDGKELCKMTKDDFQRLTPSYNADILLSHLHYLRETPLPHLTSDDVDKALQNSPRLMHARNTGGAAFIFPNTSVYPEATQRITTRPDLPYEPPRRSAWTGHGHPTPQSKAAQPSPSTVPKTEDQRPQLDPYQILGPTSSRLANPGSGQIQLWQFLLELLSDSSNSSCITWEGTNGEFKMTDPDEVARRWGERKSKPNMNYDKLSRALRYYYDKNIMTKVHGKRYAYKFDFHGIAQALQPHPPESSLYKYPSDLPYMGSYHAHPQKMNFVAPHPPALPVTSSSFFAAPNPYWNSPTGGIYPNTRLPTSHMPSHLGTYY
Outline: as §1

ELF1 = ELF1 (Homo sapiens, UniProt P32519 1-619); conditions: protein: recombinant; tags: N-terminal GST; dsDNA, one strand shown
Outline: as §1

EHF = molecular target: T5, EHF (Homo sapiens, UniProt Q9NZC4 1-300); conditions: protein: recombinant; tags: N-terminal GST; dsDNA, one strand shown
T5 sequence: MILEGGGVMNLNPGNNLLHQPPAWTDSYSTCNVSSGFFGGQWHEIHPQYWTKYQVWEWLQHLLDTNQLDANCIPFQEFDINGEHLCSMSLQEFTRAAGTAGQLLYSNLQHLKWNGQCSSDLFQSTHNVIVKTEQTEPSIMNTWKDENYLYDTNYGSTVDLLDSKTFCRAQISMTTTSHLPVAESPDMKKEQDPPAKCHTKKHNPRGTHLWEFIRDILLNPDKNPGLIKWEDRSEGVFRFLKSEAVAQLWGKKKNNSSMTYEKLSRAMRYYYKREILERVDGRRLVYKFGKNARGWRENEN
Outline: as §1

SPI1 = SPI1 (Homo sapiens, UniProt P17947 1-270); conditions: protein: recombinant; tags: N-terminal GST; dsDNA, one strand shown
Outline: as §1

SPIB = SPIB (Homo sapiens, UniProt Q01892 1-262); conditions: protein: recombinant; tags: N-terminal GST; dsDNA, one strand shown
Outline: as §1

ELK3 = molecular target: T6, ELK3 (Homo sapiens, UniProt P41970 1-407); conditions: protein: recombinant; tags: N-terminal GST; dsDNA, one strand shown
T6 sequence: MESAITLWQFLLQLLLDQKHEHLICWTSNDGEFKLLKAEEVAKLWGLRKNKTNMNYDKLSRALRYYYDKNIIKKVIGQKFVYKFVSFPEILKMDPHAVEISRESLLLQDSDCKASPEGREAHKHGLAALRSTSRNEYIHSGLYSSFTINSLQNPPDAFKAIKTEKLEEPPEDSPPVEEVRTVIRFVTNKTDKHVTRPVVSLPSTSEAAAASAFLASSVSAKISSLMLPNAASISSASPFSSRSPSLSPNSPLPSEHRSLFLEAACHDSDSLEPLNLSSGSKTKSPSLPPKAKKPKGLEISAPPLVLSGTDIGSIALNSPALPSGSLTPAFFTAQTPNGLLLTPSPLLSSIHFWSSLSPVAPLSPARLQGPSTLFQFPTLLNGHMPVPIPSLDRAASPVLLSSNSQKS
Outline: as §1

FEV = molecular target: T7, FEV (Homo sapiens, UniProt Q99581 1-238); conditions: protein: recombinant; tags: N-terminal GST; dsDNA, one strand shown
T7 sequence: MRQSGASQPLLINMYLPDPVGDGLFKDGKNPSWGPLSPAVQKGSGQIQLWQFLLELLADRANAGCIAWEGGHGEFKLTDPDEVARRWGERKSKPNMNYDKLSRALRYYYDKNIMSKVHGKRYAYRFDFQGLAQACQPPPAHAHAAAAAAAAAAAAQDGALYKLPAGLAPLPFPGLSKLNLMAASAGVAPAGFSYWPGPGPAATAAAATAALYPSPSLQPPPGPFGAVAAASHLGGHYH
Outline: as §1

ETV5 = ETV5 (Homo sapiens, UniProt P41161 1-510); conditions: protein: recombinant; tags: N-terminal GST; dsDNA, one strand shown
Outline: as §1

HSF1 = HSF1 (Homo sapiens, UniProt Q00613 1-529); conditions: protein: recombinant; tags: N-terminal GST; chain copies: 3; dsDNA, one strand shown
Outline: as §1

SPIC = molecular target: T8, SPIC (Homo sapiens, UniProt Q8N5J4 1-248); conditions: protein: recombinant; tags: N-terminal GST; dsDNA, one strand shown
T8 sequence: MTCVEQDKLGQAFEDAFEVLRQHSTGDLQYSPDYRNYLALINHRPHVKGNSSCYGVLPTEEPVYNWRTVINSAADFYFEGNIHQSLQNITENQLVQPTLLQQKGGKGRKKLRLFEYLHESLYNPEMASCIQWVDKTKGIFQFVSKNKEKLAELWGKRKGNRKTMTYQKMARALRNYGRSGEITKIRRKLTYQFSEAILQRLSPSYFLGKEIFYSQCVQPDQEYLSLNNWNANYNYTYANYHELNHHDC
Outline: as §1

ELF4 = ELF4 (Homo sapiens, UniProt Q99607 1-663); conditions: protein: recombinant; tags: N-terminal GST; dsDNA, one strand shown
Outline: as §1

ELK4 = molecular target: T9, ELK4 (Homo sapiens, UniProt P28324-2 1-405); conditions: protein: recombinant; tags: N-terminal GST; dsDNA, one strand shown
T9 sequence: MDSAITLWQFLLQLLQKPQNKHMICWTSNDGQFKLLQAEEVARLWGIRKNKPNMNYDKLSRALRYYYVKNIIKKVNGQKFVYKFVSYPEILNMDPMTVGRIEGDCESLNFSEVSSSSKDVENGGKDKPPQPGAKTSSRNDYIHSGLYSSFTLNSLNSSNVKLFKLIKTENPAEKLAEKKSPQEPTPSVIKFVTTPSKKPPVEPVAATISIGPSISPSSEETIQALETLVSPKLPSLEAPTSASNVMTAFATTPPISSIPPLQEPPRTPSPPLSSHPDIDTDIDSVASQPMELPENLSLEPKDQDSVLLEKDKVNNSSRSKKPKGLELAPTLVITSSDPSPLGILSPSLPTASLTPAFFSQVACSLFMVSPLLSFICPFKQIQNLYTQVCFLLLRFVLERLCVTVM
Outline: as §1

ETV2 = molecular target: T10, ETV2 (Homo sapiens, UniProt O00321 1-342); conditions: protein: recombinant; tags: N-terminal GST; dsDNA, one strand shown
T10 sequence: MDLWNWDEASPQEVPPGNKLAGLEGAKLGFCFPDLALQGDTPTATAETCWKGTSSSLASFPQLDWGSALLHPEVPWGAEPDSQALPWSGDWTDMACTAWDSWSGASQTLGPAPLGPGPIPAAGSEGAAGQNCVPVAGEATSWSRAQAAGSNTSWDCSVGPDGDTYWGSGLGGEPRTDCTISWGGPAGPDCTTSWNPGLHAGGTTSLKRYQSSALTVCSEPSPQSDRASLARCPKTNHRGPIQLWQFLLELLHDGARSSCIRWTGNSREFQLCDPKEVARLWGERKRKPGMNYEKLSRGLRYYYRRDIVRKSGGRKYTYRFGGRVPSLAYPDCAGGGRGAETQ
Outline: as §1

ELF3 = molecular target: T11, ELF3 (Homo sapiens, UniProt P78545 1-371); conditions: protein: recombinant; tags: N-terminal GST; dsDNA, one strand shown
T11 sequence: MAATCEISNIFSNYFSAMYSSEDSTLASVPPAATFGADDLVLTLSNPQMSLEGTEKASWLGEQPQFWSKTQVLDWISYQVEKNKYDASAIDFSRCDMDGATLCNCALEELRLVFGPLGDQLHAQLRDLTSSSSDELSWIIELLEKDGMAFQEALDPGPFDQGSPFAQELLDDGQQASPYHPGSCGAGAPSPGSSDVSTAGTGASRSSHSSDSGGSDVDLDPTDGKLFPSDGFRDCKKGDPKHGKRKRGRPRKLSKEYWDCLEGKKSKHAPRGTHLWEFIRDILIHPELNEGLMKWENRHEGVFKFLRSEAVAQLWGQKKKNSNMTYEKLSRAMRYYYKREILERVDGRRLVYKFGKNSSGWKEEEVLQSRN
Outline: as §1

CRX = CRX (Homo sapiens, UniProt O43186 1-299); conditions: protein: recombinant; tags: N-terminal GST; dsDNA, one strand shown
Outline: as §1

ETV1 = ETV1 (Homo sapiens, UniProt P50549 1-477); conditions: protein: recombinant; tags: N-terminal GST; dsDNA, one strand shown
Outline: as §1

Sequence of ELF1 (P32519 whole entry): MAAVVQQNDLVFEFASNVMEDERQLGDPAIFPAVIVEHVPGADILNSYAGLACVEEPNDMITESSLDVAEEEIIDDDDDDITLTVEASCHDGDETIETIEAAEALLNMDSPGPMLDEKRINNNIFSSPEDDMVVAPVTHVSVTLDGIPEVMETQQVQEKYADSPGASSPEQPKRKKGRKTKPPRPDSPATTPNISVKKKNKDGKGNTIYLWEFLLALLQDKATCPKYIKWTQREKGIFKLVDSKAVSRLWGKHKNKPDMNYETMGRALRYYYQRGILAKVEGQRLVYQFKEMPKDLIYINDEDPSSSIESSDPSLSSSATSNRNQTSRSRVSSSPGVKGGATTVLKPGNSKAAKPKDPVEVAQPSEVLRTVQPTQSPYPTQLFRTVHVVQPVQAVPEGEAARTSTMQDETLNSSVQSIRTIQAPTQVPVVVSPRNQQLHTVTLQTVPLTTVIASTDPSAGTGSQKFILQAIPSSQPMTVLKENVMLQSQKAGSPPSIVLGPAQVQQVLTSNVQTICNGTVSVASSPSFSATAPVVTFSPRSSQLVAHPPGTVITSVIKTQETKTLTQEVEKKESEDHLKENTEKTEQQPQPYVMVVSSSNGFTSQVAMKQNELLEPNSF
Sequence of HSF1 (Q00613 whole entry): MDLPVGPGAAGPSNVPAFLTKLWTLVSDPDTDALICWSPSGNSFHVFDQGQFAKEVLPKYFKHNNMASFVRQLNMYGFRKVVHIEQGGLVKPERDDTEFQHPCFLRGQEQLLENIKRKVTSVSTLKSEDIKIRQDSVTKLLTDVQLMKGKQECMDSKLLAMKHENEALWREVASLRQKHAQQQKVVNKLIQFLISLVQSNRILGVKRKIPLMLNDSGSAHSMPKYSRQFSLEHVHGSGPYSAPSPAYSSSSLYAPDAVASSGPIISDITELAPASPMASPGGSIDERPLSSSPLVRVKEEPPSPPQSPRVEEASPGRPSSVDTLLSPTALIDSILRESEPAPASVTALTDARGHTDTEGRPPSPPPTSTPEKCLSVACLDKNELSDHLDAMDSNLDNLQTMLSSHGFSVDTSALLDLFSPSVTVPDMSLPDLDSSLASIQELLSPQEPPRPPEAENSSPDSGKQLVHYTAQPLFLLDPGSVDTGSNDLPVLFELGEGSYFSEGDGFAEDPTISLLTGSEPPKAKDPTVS
Sequence of ETV1 (P50549 whole entry): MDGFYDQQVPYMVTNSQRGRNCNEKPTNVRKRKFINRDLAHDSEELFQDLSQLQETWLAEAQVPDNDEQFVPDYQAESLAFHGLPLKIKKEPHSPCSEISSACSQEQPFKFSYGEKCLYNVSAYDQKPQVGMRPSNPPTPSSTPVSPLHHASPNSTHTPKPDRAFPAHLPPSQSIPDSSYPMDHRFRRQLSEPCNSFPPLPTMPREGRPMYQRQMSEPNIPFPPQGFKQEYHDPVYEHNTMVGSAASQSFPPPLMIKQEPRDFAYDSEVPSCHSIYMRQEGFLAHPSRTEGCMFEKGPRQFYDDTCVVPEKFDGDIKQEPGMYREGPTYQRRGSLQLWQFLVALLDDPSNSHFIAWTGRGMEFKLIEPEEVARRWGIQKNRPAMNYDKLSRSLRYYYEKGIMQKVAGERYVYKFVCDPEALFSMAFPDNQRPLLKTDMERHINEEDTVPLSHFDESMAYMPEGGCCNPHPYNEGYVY
Sequence of ETV5 (P41161 whole entry): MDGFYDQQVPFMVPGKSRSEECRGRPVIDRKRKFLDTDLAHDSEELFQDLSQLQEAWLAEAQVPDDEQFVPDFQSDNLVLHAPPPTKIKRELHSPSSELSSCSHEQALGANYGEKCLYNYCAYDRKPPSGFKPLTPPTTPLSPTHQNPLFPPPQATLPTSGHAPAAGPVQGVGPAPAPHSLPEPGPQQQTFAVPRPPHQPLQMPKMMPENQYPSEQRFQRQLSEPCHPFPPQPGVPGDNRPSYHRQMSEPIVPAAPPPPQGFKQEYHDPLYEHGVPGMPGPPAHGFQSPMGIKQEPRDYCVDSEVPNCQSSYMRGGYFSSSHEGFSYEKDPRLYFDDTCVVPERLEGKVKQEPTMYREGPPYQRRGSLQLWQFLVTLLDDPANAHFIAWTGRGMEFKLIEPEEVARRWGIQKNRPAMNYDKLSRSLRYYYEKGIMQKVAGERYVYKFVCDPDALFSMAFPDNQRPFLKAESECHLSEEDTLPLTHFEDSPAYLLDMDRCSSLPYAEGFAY
Sequence of ELF4 (Q99607 whole entry): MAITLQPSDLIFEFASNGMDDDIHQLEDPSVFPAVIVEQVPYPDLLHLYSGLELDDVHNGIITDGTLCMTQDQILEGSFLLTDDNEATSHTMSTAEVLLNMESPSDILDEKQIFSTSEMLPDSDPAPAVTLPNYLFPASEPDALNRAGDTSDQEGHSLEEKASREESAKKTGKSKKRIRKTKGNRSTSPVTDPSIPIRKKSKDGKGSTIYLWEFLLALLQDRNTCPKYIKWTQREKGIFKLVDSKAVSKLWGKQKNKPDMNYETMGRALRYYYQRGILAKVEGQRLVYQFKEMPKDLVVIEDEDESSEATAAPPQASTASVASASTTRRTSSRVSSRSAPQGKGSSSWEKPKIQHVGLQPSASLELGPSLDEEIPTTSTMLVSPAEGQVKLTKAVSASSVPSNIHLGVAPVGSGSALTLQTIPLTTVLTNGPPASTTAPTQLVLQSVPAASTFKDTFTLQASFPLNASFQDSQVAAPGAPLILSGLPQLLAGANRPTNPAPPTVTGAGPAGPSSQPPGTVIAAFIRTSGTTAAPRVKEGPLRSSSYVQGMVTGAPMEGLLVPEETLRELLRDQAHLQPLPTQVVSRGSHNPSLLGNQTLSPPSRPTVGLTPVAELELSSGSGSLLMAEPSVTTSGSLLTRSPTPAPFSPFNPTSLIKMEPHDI
Sequence of CRX (O43186 whole entry): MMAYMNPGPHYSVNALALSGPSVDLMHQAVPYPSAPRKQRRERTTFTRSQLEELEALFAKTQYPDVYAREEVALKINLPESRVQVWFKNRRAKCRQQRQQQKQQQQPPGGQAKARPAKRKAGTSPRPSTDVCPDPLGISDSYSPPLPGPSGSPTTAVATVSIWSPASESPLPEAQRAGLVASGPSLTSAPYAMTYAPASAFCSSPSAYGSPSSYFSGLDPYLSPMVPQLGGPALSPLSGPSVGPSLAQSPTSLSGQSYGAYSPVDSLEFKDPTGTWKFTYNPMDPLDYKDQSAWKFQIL
Sequence of SPIB (Q01892 whole entry): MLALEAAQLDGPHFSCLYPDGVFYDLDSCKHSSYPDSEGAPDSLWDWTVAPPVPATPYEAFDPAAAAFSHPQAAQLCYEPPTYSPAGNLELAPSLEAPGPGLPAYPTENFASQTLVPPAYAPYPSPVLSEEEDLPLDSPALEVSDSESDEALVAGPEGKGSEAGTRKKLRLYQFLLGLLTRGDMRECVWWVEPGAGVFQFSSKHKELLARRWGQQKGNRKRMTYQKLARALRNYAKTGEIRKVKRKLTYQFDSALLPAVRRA

Sequence: TTTGTC
- binding signal (FLI1): 1.35 fold enrichment (6-mer frequency, TF over GST control)
- binding signal (ELK1): 1.21 fold enrichment (6-mer frequency, TF over GST control)
- binding signal (GABPA): 1.19 fold enrichment (6-mer frequency, TF over GST control)
- binding signal (ERG): 1.19 fold enrichment (6-mer frequency, TF over GST control)
- binding signal (ELF1): 1.26 fold enrichment (6-mer frequency, TF over GST control)
- binding signal (EHF): 1.24 fold enrichment (6-mer frequency, TF over GST control)
- binding signal (SPI1): 1.23 fold enrichment (6-mer frequency, TF over GST control)
- binding signal (SPIB): 1.16 fold enrichment (6-mer frequency, TF over GST control)
- binding signal (ELK3): 1.18 fold enrichment (6-mer frequency, TF over GST control)
- binding signal (FEV): 1.19 fold enrichment (6-mer frequency, TF over GST control)
- binding signal (ETV5): 1.15 fold enrichment (6-mer frequency, TF over GST control)
- binding signal (HSF1): 1.11 fold enrichment (6-mer frequency, TF over GST control)
- binding signal (SPIC): 1.16 fold enrichment (6-mer frequency, TF over GST control)
- binding signal (ELF4): 1.18 fold enrichment (6-mer frequency, TF over GST control)
- binding signal (ELK4): 1.23 fold enrichment (6-mer frequency, TF over GST control)
- binding signal (ETV2): 1.16 fold enrichment (6-mer frequency, TF over GST control)
- binding signal (ELF3): 1.27 fold enrichment (6-mer frequency, TF over GST control)
- binding signal (CRX): 1.29 fold enrichment (6-mer frequency, TF over GST control)
- binding signal (ETV1): 1.14 fold enrichment (6-mer frequency, TF over GST control)
